Screens: PubChem BioAssay, National Center for Advancing Translational Sciences (NCATS)
Shown are actives, neighbours in structure and some others; about 2.1% of the full set was active somewhere.
FUS suppressor = FUS proteinopathy suppression in yeast; S. cerevisiae FUS-expressing, growth rescue, OD600, 24 h; Potency, µM (titrated, usually from 76.6 µM), hits mostly activators; actives 0.24% (n = 390,000);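 also: plate controls were DMSO vehicle for no effect and reference control for full effect; nearly all actives have a fitted effect of over 55% in size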
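Compound concentration series was pinned onto galactose-induced FUS-expressing yeast seeded at OD 0.005. Plates sat 24hr at 30C; absorbance at 600 nm gave growth. DMSO served as background control.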
Abeta yeast res = A-beta toxicity reversal in yeast. yeast expressing A-beta42, growth rescue, OD600, 48 h; response scale: 0% DMSO, 100% iron-clioquinol control. Potency, µM (highest dose often 46.1 µM), usual class: activators. actives 0.063% (n = 410,000); also: nearly all actives have a fitted effect of over 55% in size
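Yeast A-beta toxicity model in growth medium with pinned compounds, 48 h at 30 C; growth read as absorbance at 600 nm. Normalized to FeCl3/clioquinol equimolar mix (positive) and DMSO (negative).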
TDP-43 yeast inh = inhibitors of TDP-43 toxicity in yeast; actives 1.8% (n = 410,000); AID 652104; Potency, µM (titrated, usually from 46.1 µM), inactives show top-dose growth rescue (activation), hits mostly activators; TDP-43 expressing yeast growth rescue, BacTiter-Glo, 24 h; also: % of control where 0% means no effect; nearly all actives have a fitted effect of over 50% in size
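Growth rescue of TDP-43-toxic yeast measured as ATP luminescence (BacTiter-Glo). Cells grown to mid-log in raffinose, induced in galactose at OD600=0.02, exposed to compound 24 hr at 30 deg C.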
TSG101-PTAP inh = blocks PTAP/TSG101 interaction to inhibit HIV-1 budding | Q99816 | Fluorescence polarization, FITC-PTAP peptide / Tsg101 binding | Potency, µM (doses to about 115 µM), for the others: top-dose activity change, negative = inhibition, usual class: inhibitors | 340,000 tested, under 10 active | AID 493005; active = well fitted inhibition curve with a large enough effect in the main read-out, with a control signal flat, not every such curve was filed as active; inconclusive = small, poorly fitted or top-dose-only effect, or effect the other way, or a change in a side signal; inactive = no such curve, though single readings can be large or run the other way; also: % of control where 0% means no effect
Target sequence (Q99816 whole entry, looked up): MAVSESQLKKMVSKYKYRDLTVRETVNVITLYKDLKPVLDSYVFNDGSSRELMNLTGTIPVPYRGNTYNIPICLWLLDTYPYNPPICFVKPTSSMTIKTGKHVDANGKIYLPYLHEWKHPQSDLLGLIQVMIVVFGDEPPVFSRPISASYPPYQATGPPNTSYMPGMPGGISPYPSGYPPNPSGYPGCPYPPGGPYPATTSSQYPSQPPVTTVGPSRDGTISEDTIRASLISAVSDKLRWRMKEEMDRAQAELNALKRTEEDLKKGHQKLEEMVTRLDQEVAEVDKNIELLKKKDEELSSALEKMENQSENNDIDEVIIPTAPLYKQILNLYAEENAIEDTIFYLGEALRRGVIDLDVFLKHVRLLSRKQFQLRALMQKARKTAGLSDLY
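Tsg101 binding domain (10 uM final) was mixed with compound and a FITC-labeled PTAP peptide (50 nM final) in HEPES pH 7.5 buffer with NaCl, Tween 20, EDTA and TCEP; fluorescence polarization was read after 20 min at r.t.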
aSyn yeast inh = alpha-synuclein toxicity inhibition in yeast; Yeast expressing alpha-synuclein, growth rescue, BacTiter-Glo, 24 h; Potency, µM (doses to about 46.1 µM), for the others: top-dose growth rescue (activation), most hits filed as activators; actives 0.14% (n = 370,000); also: % of control where 0% means no effect; nearly all actives have a fitted effect of over 65% in size
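Readout is rescue of growth in alpha-synuclein-expressing yeast, so inhibitors of toxicity appear as activators. Growth after 24 hr at 30 deg C in galactose medium is quantified by luminescence.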
An asterisk follows results filed as active; i = inactive; ? = inconclusive; nt = not tested or not shown. Unless noted, calls follow the shape of the dose curve; as a rule, active = well fitted curve in the direction sought with a large enough effect; inconclusive = small, poorly fitted or top-dose-only effect, or another doubt; inactive = no such curve, though single readings can be large; an effect the other way counts as inactive or inconclusive. Potency is read from the fitted curve at half-maximal effect.

SMILES	FUS suppressor	Abeta yeast res	TDP-43 yeast inh	TSG101-PTAP inh	aSyn yeast inh
CCOC(=O)Nc1ccc2c(c1)C(=NNC(=S)NC)c1ccccc1-2	i	i	25µM*	nt	-12%
Nc1nonc1-c1noc(-c2ccccc2Br)n1	i	i	13µM*	-2%	1%
Cc1cc(C(=O)CSc2nnnn2C)c(C)n1CCc1ccc(F)cc1	i	?	15%	-2%	1%
Cc1ccc(C)c(N2CCN(C(=O)CCC(=O)N3CCOc4ccc(Cl)cc43)CC2)c1	25µM*	?	?	1%	?
CN(C)c1ccc(/C=C2/CCc3ccccc32)cc1	nt	nt	nt	nt	0%
COc1ccc(C2=CC(=O)CC(c3ccc(F)cc3)C2)cc1 (centres undefined)	i	i	16µM*	-4%	9%
CC(C)S(=O)(=O)c1oc(-c2ccc(F)cc2)nc1S(=O)(=O)c1ccccc1	i	i	13µM*	nt	nt
O=C(CSCc1ccc(Cl)cc1)Nc1ccc2c(c1)OCCO2	i	i	11µM*	-5%	5%
Fc1cccc(Cl)c1CSc1nnc(-c2ccncc2)o1	i	i	13µM*	-4%	-9%
COc1ccc(/C=C2\CCOC2=O)cc1	i	i	-19%	-3%	2%
COc1ccc(OC(=O)OCc2ccccc2)cc1	i	i	8%	nt	-8%
Oc1ccc(Br)cc1-c1ccn[nH]1	nt	i	13µM*	1%	-7%
O=C(Nc1ccc(C(F)(F)F)cc1)OC1CC2CC1[C@H]1CCCCN1[C@H]2Cc1ccccc1 (some centres undefined)	i	nt	nt	nt	nt
Cc1cccc(NC(=O)C(c2ccccc2)N2Cc3ccccc3C2=O)c1C (centres undefined)	i	i	27%	nt	nt
CCc1nc2ccc(C(=O)NCCCN(C)C)cn2c1N(CC)CCOC	i	i	21%	nt	0%
CCCCCC(=O)NNC(=S)NC(=O)c1cccc([N+](=O)[O-])c1	nt	?	?	-1%	16µM*
COc1ccc(CCNC(=O)Cn2c(=O)n(-c3ccc(F)cc3)c(=O)c3sccc32)cc1OC	i	i	4%	-3%	0.56µM*
COc1ccc(/C=N/Nc2ccc(C(=O)O)cc2)cc1OC	i	i	20%	-2%	1%
O=C(CSc1nc2ccc(Cl)cc2o1)NCc1ccc2c(c1)OCO2	i	i	?	-1%	-2%
Cc1nc2ccccc2n1Cc1ccccc1	i	i	6%	-4%	-2%
c1csc(CNc2ncnc3sccc23)c1	i	i	14µM*	0%	-2%
CCOc1ccc(C(=O)Oc2cc(C)[nH]c(=O)c2[N+](=O)[O-])cc1	i	i	?	0%	-9%
Clc1cccc(Cc2c(-c3cccc(Cl)c3)nc3ccc(Br)cn23)c1	i	i	35µM*	nt	-12%
O=[N+]([O-])c1cc(S(=O)(=O)Nc2ccccc2)ccc1Nc1ccccc1	i	?	13µM*	-3%	13%
CCOC(=O)c1ccc2[nH]c3c(c2c1)CCCC3C(=O)OCC (centres undefined)	i	i	?	-7%	-14%
SMILES	FUS suppressor	Abeta yeast res	TDP-43 yeast inh	TSG101-PTAP inh	aSyn yeast inh
Cc1ccccc1NC(=O)C1C2C=CC(C3CC23)C1C(=O)O (centres undefined)	i	i	11µM*	-5%	0%
O=C(/C=C/c1ccccc1)NC(=S)NNC(=O)Cc1cccs1	i	?	11µM*	-2%	20µM*
CC(=O)OC12CCCN(C1)/C(=C/c1cccc(Cl)c1)C2 (centres undefined)	i	nt	nt	nt	nt
O=C(Sc1nnc(-c2ccccc2)o1)N1c2ccccc2Sc2ccccc21	i	?	11µM*	-2%	-15%
Cc1nc(-c2ccccc2)sc1-c1ccnn1C	i	i	16%	0%	0%
CC(C)c1ccccc1NC(=O)CSc1nnc(COc2ccccc2Cl)o1	i	i	20µM*	nt	nt
COc1ccc(N2CCN(C(=O)CSc3nc(C)cs3)CC2)cc1	i	i	0%	3%	2%
